# Screening results deposited in PubChem by several laboratories.
# TROY NFkB inh = inhibitors of TROY-dependent NF-kB signaling; Q293 LMP1-TROYcd NF-kB luciferase reporter, 4 h; 0.98% of 360,000 active; inhibition, % at 10 µM;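 active = compounds whose plate-normalised and pattern-corrected inhibition of the luciferase reporter signal at the single screening dose is 50% or more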
# TWEAK Fn14 block = blocks TWEAK-Fn14 interaction in a reporter cell assay. AID 1159606. TWEAK-stimulated Fn14 reporter cells, luciferase luminescence, 8 h. 2% of 360,000 active. inhibition, % at 10 µM; in the data active = inhibition above about 50%
# LGR2 inh = Drosophila LGR2 receptor signaling inhibition; inhibition, % at 9.99 µM; AID 720647; 0.35% of 380,000 active; HEK293 LGR2, CRE-luciferase, bursicon-stimulated, 4 h;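 active = drop in luminescence signal, shown as inhibition above about 50% in the replicate tests, limit read from the data, passing the limit was not always enough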;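 note: agonist challenge used bursicon conditioned medium at about half maximal strength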
# LMP1 NFkB inh = reduces LMP1-driven NF-kappaB luciferase signal; 0.69% of 350,000 active; AID 504558; inhibition, % at 12.5 µM; LMP1-induced NF-kappaB luciferase reporter cells, luminescence; in the data active = inhibition above about 41%
# EWS-Fli block = blocks EWS/Fli oncoprotein-driven transcription; A673 NR0B1-luciferase reporter, viability-normalised; inhibition, % at 12.6 µM; AID 651661; 0.67% of 350,000 active;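 active = mean inhibition of at least 50% after viability correction, with every replicate also passing that limit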;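 note: firefly luciferase signal divided by Alamar Blue viability fluorescence both relative to DMSO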
# A number is an active result; 0 = inactive; - = no result shown. An excerpt weighted towards active compounds, which were near 2.5% of everything screened.
SMILES,TROY NFkB inh,TWEAK Fn14 block,LGR2 inh,LMP1 NFkB inh,EWS-Fli block
CCn1c(C)c(C)c2cc(C(=O)Nc3cccc(Cl)c3)ccc21,0,0,-,52.9,-
CCCCCCc1cc2cc(C(=O)OCC)c(=O)oc2cc1O,0,0,0,0,0
Cc1ccc(S(=O)(=O)N(C)C[C@@H]2Oc3ccc(NC(=O)Nc4ccc(C(F)(F)F)cc4)cc3CC(=O)N([C@@H](C)CO)C[C@@H]2C)cc1,-,-,0,-,51
CN(c1ccccc1)S(=O)(=O)c1ccc(C(=O)NCCc2ccc(F)cc2)cc1,0,0,0,0,0
CCCOc1ccc(F)cc1-c1cc(C(=O)NCc2cc(C(F)(F)F)cc(C(F)(F)F)c2)[nH]n1,0,52.9,-,-,-
C[C@H]1CN([C@@H](C)CO)C(=O)Cc2cc(NC(=O)CCN3CCOCC3)ccc2O[C@H]1CN(C)Cc1ccc(-c2ccccc2)cc1,-,-,0,-,0
O=C(CCNC(=O)C1CCN(S(=O)(=O)c2ccccc2)CC1)NCc1ccccn1,0,0,0,0,-
O=C(c1ccccc1Cl)N1N=C(c2ccc(Br)cc2)CC1c1nc2ccccc2[nH]1 (stereo not given),61.4,0,-,0,-
Cc1ccc(C(=O)N/N=C/c2ccc([N+](=O)[O-])s2)cc1,0,95,-,0,-
C[C@H](CO)N1C[C@H](C)[C@@H](CN(C)Cc2ccc(C(=O)O)cc2)Oc2ccc(NC(=O)Nc3ccc(C(F)(F)F)cc3)cc2CC1=O,-,-,0,-,0
O=C(OCC(=O)N1CCc2ccccc21)c1ccccc1[N+](=O)[O-],0,60,0,0,0
O=C(Nc1ccccc1)c1cccc(C(=O)Nc2ccccc2)n1,0,0,0,0,-
N#Cc1c(NC(=O)CSc2nc(N)cc(=O)[nH]2)sc2c1CCCCCC2,0,0,0,0,0
O=C(CCNC(=O)C1CCN(S(=O)(=O)c2ccc(F)cc2)CC1)NCc1ccc(F)cc1,0,0,0,0,0
Cc1cc(N2CCCC2=O)cc(C)c1S(=O)(=O)Nc1c(C)nn(C)c1C,0,0,0,49,0
CC(C)C#Cc1cnc2c(c1)C(=O)N([C@H](C)CO)C[C@@H](C)[C@H](CN(C)C(=O)c1ccccn1)O2,-,-,0,-,0
CO[C@H]1CN(C)C(=O)c2cc(NS(=O)(=O)c3cn(C)cn3)ccc2OC[C@H](C)N(C)C[C@H]1C,-,-,0,-,0
COc1ccc(NC(=O)c2c(Nc3ccccc3)sc(C(=O)c3ccc(F)cc3)c2N)cc1,0,52.0,-,0,-
N#Cc1cc(-c2ccccc2)nc(Oc2ccc(Cl)cc2)n1,0,50,0,0,-
Cc1cc(Br)cn2c(Cc3ccccc3)c(C3CCCCC3)nc12,0,0,0,-,0
Cc1ccc(NCCN(C)C)c2c(=O)c3cc(O)ccc3sc12,0,0,0,44.5,52.1
Cc1noc(C)c1COc1ccccc1C(=O)N1CCN(c2cccc(C(F)(F)F)c2)CC1,0,0,0,0,64
Cc1ccc(NC(=O)c2cc3ccccc3o2)cc1S(=O)(=O)N(C)C,0,0,-,0,-
C[C@H]1CN([C@@H](C)CO)S(=O)(=O)c2ccc(-c3ccc(F)cc3)cc2O[C@H]1CN(C)C(=O)C1CC1,-,-,0,-,0
O=C(N/N=C/c1ccc([N+](=O)[O-])s1)c1ccncc1,0,0,-,0,-
SMILES,TROY NFkB inh,TWEAK Fn14 block,LGR2 inh,LMP1 NFkB inh,EWS-Fli block
O=C(CCl)N(c1ccccc1)C1CCCCC1,0,0,94.1,0,0
CC(Cl)C(=O)N1c2ccccc2CCc2ccccc21 (stereo not given),0,0,0,0,0
COc1ccc(C(=O)Nn2c(SCC(=O)NCC3CCCO3)nc3ccccc3c2=O)cc1 (stereo not given),77.6,95.2,-,0,-
CCCOc1ccc(F)cc1-c1cc(C(=O)Nc2ccc(C)c(NS(C)(=O)=O)c2)[nH]n1,0,59.2,0,-,0
C[C@@H]1CCCCO[C@H](CN(C)C(=O)Nc2ccc3c(c2)OCO3)[C@@H](C)CN([C@H](C)CO)C(=O)c2cc(NS(=O)(=O)c3ccccc3)ccc2O1,-,-,0,-,0
C[C@@H]1CN([C@@H](C)CO)C(=O)c2cc(-c3cccc(C#N)c3)cnc2O[C@@H]1CN(C)C(=O)c1cnccn1,-,-,0,-,0
COc1ccccc1NC(=O)N(Cc1cccs1)Cc1cc2cc3c(cc2[nH]c1=O)OCO3,0,67,0,0,-
COc1ccc(NS(=O)(=O)c2ccc(N3CCOCC3)c(NC(=O)C(C)C)c2)cc1,0,0,0,0,0
COc1ccc(-n2c(Cc3cccn3C)nnc2SCC(=O)Nc2ccccc2)cc1,0,0,0,0,0
Cc1c(C(=O)Nc2ccc(F)c(F)c2)oc2ccc(S(=O)(=O)N3CCCCC3)cc12,0,81.2,0,0,0
CCOC(=O)c1c(C)[nH]c(C(=O)N/N=C/c2ccc(Br)cc2)c1C,0,54.9,0,0,-
Cc1cc(C(=O)Cn2nc(C(=O)O)c3ccccc3c2=O)c(C)n1-c1ccccc1,70,0,0,0,0
CCOC(=O)CSc1nc2ccc(NC(=O)CSc3nnnn3Cc3ccccc3)cc2s1,0,0,-,0,-
O=C(NCCc1ccccc1)c1ccc2c(c1)OCO2,70.1,93.5,78.8,49.3,72.9
CCC(=O)N1[C@H](CO)[C@@H]2c3ccccc3N(C(=O)Nc3cccc(Cl)c3)C[C@@H]21,-,-,0,-,0
COC(=O)c1c(-c2cccs2)csc1NC(=O)CN1CCOCC1,67,0,-,0,-
COC(=O)N1C(=O)[C@@](c2ccccc2)(C(C)C)N1C(=O)OC,0,61.1,-,0,-
CC(C)(C)c1ccc(C(=O)Nc2ccccc2NC(=O)c2ccco2)cc1,-,96,-,0,-
CCNC(=S)Nc1sc2c(c1C#N)CCC(C)C2 (stereo not given),0,0,0,59.4,0
O=C(/C=C\Nc1cccc(F)c1)c1cccs1,0,0,-,0,-
S=C(NCCCN1CCOCC1)N1CCN(c2nc(-c3ccccc3)cs2)CC1,0,0,0,0,0
CN(C(=O)c1cccc(NC(=O)Cc2ccc(NC(=O)C3CCCN(C(=O)CCc4ccccc4)C3)cc2)c1)C1CCCCC1 (stereo not given),62.5,89.0,0,0,0
CCOC(=O)/C(=C/c1ccc(OC(=O)c2ccncc2)cc1)C(C)=O,0,0,-,0,0
CCCNC(=O)C[C@@H]1CC[C@@H]2[C@@H](COc3ccc(NC(=O)c4cccc(C(F)(F)F)c4)cc3C(=O)N2C)O1,-,-,0,-,0
C[C@H]1CN([C@@H](C)CO)C(=O)c2cc(Br)cnc2O[C@@H]1CN(C)C(=O)C1CC1,-,-,0,-,0
CCn1c(C)nc2cc(C(=O)OC(C(F)(F)C(F)F)C(F)(F)C(F)F)ccc21,57.0,0,-,0,-
Cc1ccc(-c2nc(CSCC(=O)N3CCN(c4ccccn4)CC3)c(C)o2)cc1,0,0,0,0,0
CC1=Nc2ccccc2/C1=C\c1sc(Nc2ccc(C)cc2)nc1O,0,55,0,0,0
